In all, about 420,000 compounds went through this assay and about 64,000 (15%) were called active. Another 27% or so got no clear call; they are omitted. These entries were drawn from the full list. A call without a number means that no potency is given here. A number with no mark means an inactive call. The call rests on the fitted dose curve; in most records, active means well fitted inhibition curve with a large enough effect; inconclusive means small, poorly fitted or top-dose-only effect; inactive means flat fitted curve, though single readings scatter.
Potency means the concentration at half of the fitted maximal effect.

This experiment is described as follows: qHTS for Inhibitors of human tyrosyl-DNA phosphodiesterase 1 (TDP1): qHTS in cells in absence of CPT. Further: nearly all actives have a fitted effect of over 55% in size. Particulars: DT40 Tdp1-/- hTDP1 cells, no CPT, ATP luminescence, 48 h; activity change, negative = growth inhibition: at 46.2 µM (top of the series). In short, it runs like this: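 Seeded 400 DT40-hTDP1 cells/well (vehicle DMSO, no 20 nM CPT); pinned compounds; ≥48 hr at 37 °C; CellTiter-Glo luminescence as viability measure.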
In general terms: In qHTS, concentration-response curves come from the screen itself.
Turning to `O=c1c(O)c(Br)ccc2c(Br)c(O)c(O)c(O)c12`, the activity change, negative = growth inhibition was 8.26% [at 9.04 µM].

For `Cc1ccc(SCC(=O)c2sc(-c3ccccc3)nc2C)cc1`, the Potency result was “inactive”.

Take `O=C(CO/N=C/c1ccccc1O)NNC(=O)c1ccccc1Cl`: the Potency was 0.184 µM (active).

As to `C#CCOCCOCCOCCNc1nc(N2CCN(C(=O)CCCCCCCCCCNC(=O)[C@H]([C@@H](C)CC)n3cc(CCCCN=C(N)N)nn3)CC2)nc(N2CCN(C(=O)CCCCCCCCCCNC(=O)[C@H](CO)n3cc(CCCSC)nn3)CC2)n1`, the Potency is 8.2 µM (active).

Regarding `CN(c1ccc(O)cc1)c1nc(-c2cccnc2)cs1`, the Potency result was “inactive”.

With `CC1CC[C@@]23CCC4(C)[C@@]5(C)CCC6C(C)(C)C(O)CC[C@@]6(C)C5C=C[C@@]4(OC2=O)C3C1C` (stereo not given in full), the Potency result was “inactive”.

On to `Cc1cccc2cc(C#N)c(N3CCCC3)nc12`, for which the Potency entry is “inactive”.

For `CCCn1c(=S)[nH]c2ccc(C(F)(F)F)cc21`, the Potency result was “inactive”.

On to `CCN(Cc1cc2cc(C)ccc2[nH]c1=O)S(=O)(=O)c1ccccc1`, for which the Potency entry is “inactive”.

As for `COc1ccc(C(C)=O)cc1COc1ccc(Cl)c(C)c1`, the Potency was 9.2 µM (active).

On to `Cc1ccc(C(=O)N2CCCC(c3ccccc3)=N2)cc1`, for which the Potency result is “inactive”.

Consider `O=C(CSc1nc(-c2ccco2)cc(C(F)(F)F)n1)NCc1cccs1`, for which the Potency entry is “inactive”.

For the compound `Cc1cc(=O)[nH]c(SCC(=O)N2c3ccccc3CC2C)n1` (stereo not given), the Potency result was “inactive”.

With `COc1ccc(-c2cn(-c3ccc(C)cc3)c(=O)n2CC(=O)Nc2ccc(OC)c(OC)c2)cc1`, the Potency entry was “inactive”.

As for `CCC(C(=O)NC1CCCC1)N(C(=O)c1snc(C(N)=O)c1N)c1ccc2c(c1)OCCO2` (stereo not given), the Potency result was “inactive”.

As for `Cc1nn(-c2ccc(F)cc2)c(Cl)c1/C=C(/CCC(=O)O)c1nc2ccccc2s1`, the Potency result is “inactive”.

Turning to `Cc1cccc(-c2noc(-c3ccc(F)cc3)n2)c1`, the Potency entry was “inactive”.

Turning to `CCc1ccc(NC(=O)Cn2nnc(C(=O)NCc3ccc(OC)cc3)c2N)cc1`, the Potency result was “inactive”.

For the compound `Cc1ccc(S(=O)(=O)NC(=O)Nc2nc(-c3ccc(F)c(F)c3)cs2)cc1`, the Potency result is “inactive”.

Regarding `Cc1csc(Nc2ccc(Cl)cc2)[n+]1-c1ccc(Cl)cc1`, the Potency is 25.9 µM (active).

For `Cc1cc(C(C)(C)C)cc(C)c1N`, the Potency result was “inactive”.

With `O=C(Nc1ccc2c(c1)OCCO2)C1CCCC1`, the Potency result was “inactive”.

Regarding `CC(C)CN(C(=O)CSc1ncnc2sccc12)C1CCS(=O)(=O)C1` (stereo not given), the Potency entry is “inactive”.

As for `Cc1cccc(N2CCN(C(=O)c3cc4c(=O)[nH]c5ccccc5c4n3C)CC2)c1C`, the Potency is 18.4 µM (active).

Consider `CCN(CC)S(=O)(=O)c1ccc(N2CCOCC2)c(C(=O)O)c1`, for which the Potency result is “inactive”.

As to `COC(=O)COc1ccc(S(=O)(=O)Nc2ccc(NC(C)=O)cc2)cc1`, the Potency result is “inactive”.

Regarding `CCOc1ccc(N(CC(=O)Nc2cccc(OC)c2)S(C)(=O)=O)cc1`, the Potency entry is “inactive”.

For `COC(=O)c1sccc1NN1C(=O)c2ccccc2C1=O`, the Potency entry was “inactive”.

As for `COc1ccc(CC(=O)Nc2nc3n(n2)C(c2ccccc2)CC(=O)N3)cc1OC` (stereo not given), the Potency result was “inactive”.

`CC(=O)c1c(C)[nH]c(C(=O)OCC(=O)Nc2sc3c(c2C#N)CCCC3)c1C`: the Potency is 16.4 µM (active).

As to `S=C(NCc1ccc2c(c1)OCO2)NCc1ccco1`, the Potency entry is “inactive”.

For `COc1cccc2c1OCC(CN1CCN(C3CCCCC3)C(CCO)C1)=C2` (stereo not given), the Potency entry is “inactive”.

On to `COc1ccc(/C=N/NC(=O)c2ccccc2)cc1OS(=O)(=O)c1ccccc1`, for which the Potency is 13 µM (active).

As for `CSCCC(NS(=O)(=O)c1ccc2c(c1)oc(=O)n2C)C(=O)NCc1ccccc1` (stereo not given), the Potency result is “inactive”.

As for `CN(C)S(=O)(=O)c1cccc(C(=O)Nc2cccnc2)c1`, the Potency result is “inactive”.

Take `Cc1ccc(OCCSc2nc(-c3cccs3)nc3cc(=O)[nH]n23)cc1Cl`: the Potency was 29.1 µM (active).

Consider `Cc1nnc(N2CCCC(C(=O)NCCN(C)C)C2)c2nn(-c3ccccc3)c(C)c12` (stereo not given), for which the Potency result is “inactive”.

Take `Cc1ccc(C)c(Cn2nnc3c(=O)[nH]c(C(=O)Nc4ccc(F)cc4)nc32)c1`: the Potency is 16.4 µM (active).

Regarding `C=CCO/N=C/C1=C(O)C(C(=O)OC)C(C)(C)CC1=O` (stereo not given), the Potency result was “inactive”.

Take `COc1cc2c(cc1OC)CN(CC(=O)Nc1ccc(F)cc1)CC2`: the Potency entry is “inactive”.

On to `Cc1cccc(-n2nc3c(c2NC(=O)c2ccc(Br)o2)CSC3)c1C`, for which the Potency result is “inactive”.

As for `Cc1cc(C(F)(F)F)nc(SCC(=O)Nc2nccs2)n1`, the Potency result is “inactive”.

As to `Cc1ccc(NC(=O)CCC(=O)N/N=C/c2ccco2)c(C)c1`, the Potency result was “inactive”.

For `COc1ccc(S(=O)(=O)N(C)CC(=O)NCCCN2CCOCC2)cc1Cl`, the Potency result was “inactive”.

Take `NC(=O)c1ccsc1NC(=O)COC(=O)Cc1n[nH]c(=O)c2ccccc12`: the Potency entry is “inactive”.

Consider `Cc1cc(C(=O)COC(=O)c2cccs2)c(C)n1-c1c(C)n(C)n(-c2ccccc2)c1=O`, for which the Potency entry is “inactive”.

Consider `Cc1cc(Nc2ccccc2)n(CCC#N)n1`, for which the Potency entry was “inactive”.

For the compound `CCc1ccc(OCCCn2c(CCCNC(=O)C3CCCCC3)nc3ccccc32)cc1`, the Potency is 4.47 µM (active).

On to `COc1ccc(C(=O)N(C)Cc2ccc(OC)c(OC)c2OC)cc1S(=O)(=O)N1CCOCC1`, for which the Potency entry was “inactive”.

Consider `CN1CCc2c(sc3c2c(NCc2ccco2)nc2nnnn23)C1`, for which the Potency is 18.4 µM (active).

On to `CC(=O)Oc1ccc(N(C(C)=O)S(=O)(=O)c2ccc3ccccc3c2)cc1Br`, for which the Potency result was “inactive”.

As to `S=c1[nH]nc(-c2ccco2)n1/N=C/c1ccccc1`, the Potency entry is “inactive”.

As for `CC(C)Cc1nnc(NC(=O)CN2C(=O)NC3(CCCCC3)C2=O)s1`, the Potency result is “inactive”.

With `Cc1cc(C)cc(N(CC(=O)Nc2c(C)n(C)n(-c3ccccc3)c2=O)S(C)(=O)=O)c1`, the Potency entry is “inactive”.

For the compound `Cc1noc(C)c1COc1ccccc1C(=O)N(C)CC(=O)Nc1cccc(F)c1`, the Potency result was “inactive”.

Consider `COc1ccc(CN2[C@@H](CC(=O)O)c3cc(F)ccc3S2(=O)=O)cc1`, for which the Potency entry was “inactive”.

Regarding `COc1ccc(N(Cc2ccccc2)S(=O)(=O)c2cccc(C(=O)O)c2)cc1`, the Potency entry was “inactive”.

With `C#CCOCCOCCOCCNc1nc(N2CCN(C(=O)[C@H](CCCCN)n3cc([C@@H](N)C(C)CC)nn3)CC2)nc(N2CCN(C(=O)[C@H](Cc3ccc(O)cc3)n3cc([C@@H](N)C(C)CC)nn3)CC2)n1` (stereo not given in full), the Potency result was “inactive”.

For the compound `O=C(OCC1OC(Oc2ccc(O)cc2)C(O)C(O)C1O)c1ccccc1` (stereo not given), the Potency result is “inactive”.

`COCc1cc(C)nc(SCC(=O)Nc2cccc(C)c2)c1C#N`: the Potency entry is “inactive”.

For the compound `O=C(Nc1ccc(C(=O)NCc2ccccc2Cl)cc1)C1=CSCCO1`, the Potency result is “inactive”.

Consider `N#C/C(=C/c1cccc([N+](=O)[O-])c1)c1nnc2n1CCCCC2`, for which the Potency is 13 µM (active).

Take `Cn1c(=O)c2c(nc(CN3CCOCC3)n2Cc2ccccc2)n(C)c1=O`: the Potency result is “inactive”.

`O=C1c2cccnc2C(Nc2ccc(S(=O)(=O)N3CCCCCC3)cc2)N1Cc1ccccc1` (stereo not given): the Potency entry is “inactive”.

As to `CCn1c(SCc2cccc(C(=O)O)c2)nnc1-c1ccc(Cl)cc1`, the Potency result was “inactive”.

For the compound `COC(=O)c1sc(N)c(C(=O)OC)c1COC(=O)CNS(=O)(=O)c1ccc(C)cc1`, the Potency entry is “inactive”.

For the compound `COc1ccc(OC)c(NC(=O)c2cccc(S(=O)(=O)N3CCN(C(C)=O)CC3)c2)c1`, the Potency entry is “inactive”.

In the case of `COC(=O)CC1C(C)(C)C(OC(C)=O)C2CC3=C4CC(=O)OC(c5ccoc5)[C@]4(C)CCC3[C@@]1(C)C2=O` (stereo not given in full), the Potency entry is “inactive”.

Regarding `Cc1cc(C)nc(SCC(=O)N(C)C)n1`, the Potency entry was “inactive”.

In the case of `C[N+](C)(C)CCNC(=O)c1c(O)c2c([nH]c1=O)CCCC2`, the Potency entry is “inactive”.

In the case of `COCC(=O)Nc1c(C(=O)N2CCCC2)oc2ccccc12`, the Potency entry was “inactive”.

On to `CCCN1CNC(=S)N(CCc2ccccc2)C1`, for which the Potency entry is “inactive”.

As for `CN(C)c1ccc(C(CNS(=O)(=O)c2cc(F)ccc2F)N2CCOCC2)cc1` (stereo not given), the Potency result was “inactive”.

On to `O=C1/C(=C/c2ccc(F)cc2)SC(=S)N1CCCC(=O)N1CCCCC1CCO` (stereo not given), for which the Potency was 25.9 µM (active).

Consider `COc1nc(OC)nc(N(C)CCO)n1`, for which the Potency result is “inactive”.

As for `Oc1ccc(-c2nnc(Nc3ccccc3)c3ccccc23)cc1`, the Potency entry was “inactive”.

As to `Cc1nn(CCOc2ccccc2)c(=O)n1-c1ccccc1F`, the Potency result was “inactive”.

Turning to `O=C1NC[C@H](CCCCN2CCN(CCc3ccccc3)C(=O)C2=O)N(CC2CCCCC2)C1=O`, the Potency entry is “inactive”.

Consider `CC1CCCC(C)N1C(=O)COC(=O)COc1ccccc1C#N` (stereo not given), for which the Potency result was “inactive”.

For the compound `CCCCc1c(-c2ccc(Cl)cc2)ncn1CCc1ccccc1OC`, the Potency was 3.26 µM (active).

Regarding `CN(Cc1ccccc1)C(=O)c1ccc(NC2=NC3CS(=O)(=O)CC3S2)cc1` (stereo not given), the Potency result is “inactive”.

For `O=C1CCCC2=C1C(c1cccs1)CC(=O)N2c1ccc(F)cc1` (stereo not given), the Potency result was “inactive”.

On to `Cc1ccc(OCC(=O)Nc2ccccc2C(=O)NC2CC2)cc1C`, for which the Potency result was “inactive”.

`Cc1ccc2[nH]c3c(=O)n(CC(=O)NCCc4ccc(Cl)cc4)ncc3c2c1`: the Potency result is “inactive”.

As for `O=C(/C=C/c1ccccc1[N+](=O)[O-])NCC1CCCO1` (stereo not given), the Potency entry is “inactive”.

For `O=C(c1cnccn1)N1CCC[C@@]2(CCN(Cc3ccncc3)C2)C1`, the Potency entry is “inactive”.

For `COc1ccc2cc(C(=O)O)n(CC(=O)c3ccccc3)c2c1`, the Potency entry was “inactive”.

On to `COc1ccc(-c2ccc(OC(=O)NC3CCS(=O)(=O)C3)cc2)cc1` (stereo not given), for which the Potency is 8.2 µM (active).

As to `NNC(=O)c1ccc(Cl)cc1Cl`, the Potency result is “inactive”.

Take `Nc1nc(NCc2ccccc2)n(-c2ccccc2)n1`: the Potency result was “inactive”.

Regarding `CC(=O)Cc1nsc(NC(=O)c2ccc(Cl)cc2Cl)n1`, the Potency entry was “inactive”.

Consider `Cc1ccnc(-n2sc3ccccc3c2=O)n1`, for which the Potency is 5.17 µM (active).

Regarding `C/C(=N\NC(=O)c1ccc2ccccc2c1)c1cccnc1`, the Potency entry is “inactive”.

Regarding `O=C1C(c2[nH]c3ccccc3c2O)=Nc2ccccc21`, the Potency entry is “inactive”.

As for `Cc1cc(C)cc(C(=O)NCCN2CCOCC2)c1`, the Potency entry is “inactive”.

For `Cc1ccc(S(=O)(=O)C(C#N)c2nc3ccccc3nc2N2CCCC2)cc1C` (stereo not given), the Potency result is “inactive”.

As to `COC(=O)[C@]12CCCCC=C1N(Cc1ccc3c(c1)OCO3)C(=O)[C@H](CC(=O)N1CCOCC1)C2`, the Potency entry was “inactive”.

For the compound `Cc1noc(C)c1NC(=O)N(C)C[C@@H]1Oc2cc(Br)ccc2S(=O)(=O)N([C@@H](C)CO)C[C@H]1C`, the Potency entry was “inactive”.

Take `C=CCC[C@@H](Cc1ccc(F)cc1)C(=O)OC[C@@H](C)NC(=O)[C@H](CC=C)CC(=O)N(CCO)Cc1ccccc1`: the Potency was 8.2 µM (active).

Turning to `Cc1cc(C(=O)OCC(=O)c2c(N)n(C)c(=O)n(C)c2=O)c(C)o1`, the Potency entry was “inactive”.

Regarding `Fc1cc(Br)ccc1NC(=S)Nc1cccnc1`, the Potency result was “inactive”.

Take `COc1ccc(OC)c(CNC(=O)Cn2nc(C)c3c(C)n(-c4ccc(C)cc4)nc3c2=O)c1`: the Potency was 16.4 µM (active).

Turning to `O=C(Nc1ccc(Cl)cc1)c1csc([C@H]2C[C@H](O)[C@@H](CO)O2)n1`, the Potency entry was “inactive”.

As for `Cc1ccc(-n2c(Cc3cccs3)nnc2SCC(=O)OC(C)C)cc1`, the Potency result is “inactive”.

Regarding `COc1cccc(-n2c(=O)c3c(C)c(C(=O)N(C)C)sc3n(Cc3cccc(C)c3)c2=O)c1`, the Potency result is “inactive”.

(Values after PubChem BioAssay AID686978 (National Center for Advancing Translational Sciences (NCATS), 2013).)
